Source: PubChem BioAssay
BAZ2B inh – BAZ2B (human) inhibition; Potency, µM (series often up to 114 µM), without a hit: at the top dose activity change, negative = inhibition, most hits filed as inhibitors; 4.4% of 360,000 active; AlphaScreen BAZ2B-H3K14Ac peptide displacement; also: % is scaled to controls: 0 for no effect and ±100 for the full control effect; nearly all actives have a fitted effect of over 60% in size
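BAZ2B 50 nM plus b-H3(5-23)K14Ac 50 nM, PBS pH 7.4/0.01% Tween-20, 30 min RT; compound added (max 110 uM), 30 min RT; streptavidin donor/Ni-chelate acceptor beads 10 ug/mL final, 20 min dark; AlphaScreen read.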
Sfp inh – blocks B. subtilis Sfp PPTase activity; Q9F4F7; Biochemical Sfp PPTase activity, qHTS; Potency, µM, for the others: largest response in the series, negative = inhibition, most hits filed as inhibitors; 3.5% of 310,000 active; AID 1490;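 also: the enzyme is Sfp with the accession as filed and its product quenches rhodamine fluorescence; 0% = enzyme reaction without inhibitor and -100% = no enzyme wells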
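Buffer: 50 mM Hepes-Na pH 7.6, 10 mM MgCl2, 0.01% Nonidet P-40, 0.01% BSA. Enzyme 15 nM, pre-exposed to compound 15 min; substrates then added and fluorescence change tracked over 30 min.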
G9a inh – inhibitors of human histone lysine methyltransferase G9a; Potency, µM (series often up to 102 µM), for inactives: at the top dose activity, negative = inhibition, hits mostly inhibitors; Q96KQ7; 8.8% of 350,000 active; G9a H3K9 monomethylation, AlphaScreen, 2 h; also: % is scaled to controls: 0 for no effect and ±100 for the full control effect; nearly all actives have a fitted effect of over 75% in size
Target sequence (Q96KQ7 913-1193 limits assumed): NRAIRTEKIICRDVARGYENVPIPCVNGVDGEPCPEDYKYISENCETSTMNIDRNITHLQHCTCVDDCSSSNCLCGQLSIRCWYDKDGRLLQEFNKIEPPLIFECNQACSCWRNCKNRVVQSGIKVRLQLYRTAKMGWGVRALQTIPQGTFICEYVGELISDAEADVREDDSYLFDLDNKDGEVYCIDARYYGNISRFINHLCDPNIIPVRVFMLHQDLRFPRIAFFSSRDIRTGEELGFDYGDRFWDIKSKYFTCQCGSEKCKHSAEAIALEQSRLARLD
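Readings reflect AlphaScreen signal from monomethyl-H3K9 antibody detection. HMT at 20 nM; substrate b-H3K9 500 nM; cofactor SAM 20 uM; 2 h RT reaction; compounds tested as titrations in qHTS with 15 min preincubation.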
HP1b binding inh – inhibitors of HP1-beta chromodomain binding to methylated histone tails. Potency, µM (top dose mostly 114 µM), inactives show at the highest dose activity change, negative = inhibition, usual class: inhibitors. P83916. 0.56% of 390,000 active. AID 540317. AlphaScreen HP1-beta / biotin-H3K9me3 peptide binding; also: nearly all actives have a fitted effect of over 70% in size
Target sequence (P83916 whole entry, looked up): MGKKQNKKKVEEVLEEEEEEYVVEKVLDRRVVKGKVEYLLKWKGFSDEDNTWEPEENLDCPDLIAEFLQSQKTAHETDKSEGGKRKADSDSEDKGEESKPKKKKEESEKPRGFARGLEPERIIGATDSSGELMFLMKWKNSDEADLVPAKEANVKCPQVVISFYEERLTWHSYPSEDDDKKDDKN
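AlphaScreen: HP1-beta (50 nM) preformed 30 min with biotin-H3(1-18)K9me3 peptide (50 nM) in PBS pH 7.4, 0.01% Tween-20. Compound added for 30 min at RT, then streptavidin donor/nickel chelate acceptor beads (10 ug/mL) for 30 min.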
L3MBTL1 inh – blocks human L3MBTL1; Q9Y468; AlphaScreen L3MBTL1–H3K9me1 peptide binding; 0.66% of 230,000 active; Potency, µM (highest dose often 57.1 µM), for the others: at the top dose activity, negative = inhibition, most hits filed as inhibitors; also: % is scaled to controls: 0 for no effect and ±100 for the full control effect; nearly all actives have a fitted effect of over 60% in size
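AlphaScreen proximity signal between nickel-chelate acceptor and streptavidin donor beads (final 10 ug/mL) reports binding of 50 nM L3MBTL1 to 75 nM biotin-H3 K9me1 peptide; complex incubated with compounds 30 min at room temperature; cefsulodin titration as control.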
JMJD2A Tudor inh – JMJD2A Tudor domain (human) inhibition; Potency, µM (titrated, usually from 114 µM), without a hit: top-dose activity change, negative = inhibition, usual class: inhibitors; O75164; AID 504339; AlphaScreen JMJD2A-Tudor / H3K4me3 peptide binding; 4.4% of 390,000 active; also: % is scaled to controls: 0 for no effect and ±100 for the full control effect; nearly all actives have a fitted effect of over 50% in size
* = called active by the depositor; ? = inconclusive; nt = not tested or not shown; [ ] = remark or other dose. Rows were chosen to be rich in hits. Some 12% of all compounds tested hit in one or more screens of this group. Calls follow the shape of the dose curve; as a rule, active = well fitted curve in the direction sought with a large enough effect; inconclusive = small, poorly fitted or top-dose-only effect, or another doubt; inactive = no such curve, though single readings can be large; an effect the other way counts as inactive or inconclusive. Potency is read from the fitted curve at half-maximal effect.

SMILES	BAZ2B inh	Sfp inh	G9a inh	HP1b binding inh	L3MBTL1 inh	JMJD2A Tudor inh
C(=N\C(/N=C/c1ccco1)c1ccco1)/c1ccco1	?	?	5.2%[59 µM]	2.6%	-12.2%	?
COCC(=O)N1c2nc(C(C)C)nn2C2(CCCCC2)[C@@H]2CCCC[C@@H]21	4.3%	nt	3.5%[59 µM]	29.1%	nt	-11.6%
Cc1cccc([C@H]2[C@@H]3C=CC(C)C[C@@H]3C(=O)N2Cc2ccccc2)c1 (stereo not given in full)	nt	-20.6%	36.5%	nt	nt	nt
c1ccc(OCCOCCN2CCN(C(c3ccccc3)c3ccccc3)CC2)cc1	50.1µM*	-34.4%	10µM*	?	-16.7%	0.891µM*
O=C(Nc1ccc(Cl)cc1Cl)c1cccc(N2C(=O)C=CC2=O)c1	3.6%	16.1%	?	?	0.8%	3.16µM*
Cn1nc([N+](=O)[O-])c(C(C#N)c2ccccn2)c(Cl)c1=O (stereo not given)	-36.2%	-5.0%	11.2µM*	10.2%	-5.6%	-27.5%
CCc1ccc(-c2cc3c(N4CCN(c5ccccc5)CC4)nccn3n2)cc1	?	nt	?	-5.7%	nt	?
CCc1c(C)c2ccc(O)c(CN3CCN(c4ccccc4)CC3)c2oc1=O	2.0%	nt	-34.6%[59 µM]	78.2%	nt	14.2%
Nc1ccc2nc(-c3cccnc3)[nH]c2c1	-3.0%	7.0%	4.1%[59 µM]	15.7%	-0.8%	-5.9%
O=C(O)c1cc2ccccc2cn1	nt	nt	nt	0.0%[57 µM]	nt	0.316µM*
CC1=CCc2c(cc3oc(C)cc(=O)c3c2O)OC1	nt	-9.2%	-38.5%[2.33 µM]	nt	nt	nt
Cc1ccc(N2C(=O)[C@@H]3[C@H](C2=O)C2CCCN2[C@@H]3C(=O)c2ccccc2)cc1 (stereo not given in full)	?	56.2µM*	-2.5%[2.33 µM]	12.1%	-4.4%	56.2µM*
COc1ccc(C2C(C#N)=C(N)Oc3n[nH]c(C)c32)cc1Cn1cc([N+](=O)[O-])cn1 (stereo not given)	-10.5%	7.5%	nt	12.4%	-0.1%	-27.5%
S=c1[nH]nc(-c2cc(-c3ccccn3)nc3ccccc23)o1	-0.6%	-8.0%	?	41.5%	nt	-7.7%
COc1ccc(Nc2nc(N)nc(CSC(=S)N3CCCCC3)n2)cc1	70.8µM*	6.5%	?	-15.9%	-5.9%	?
CC1CSc2nc3sc4c(c3c(=O)n21)CCCC4 (stereo not given)	-2.3%	?	20µM*	41.8%	-3.3%	-30.3%
Cc1ccc2nc(NC(=O)C3=NN(c4ccccc4)C(=O)CC3)sc2c1	3.3%	0.5%	-26.1%	24.4%	-8.7%	-18.1%
CCc1ccc(C(O)(c2ccccc2OC)C(CN2CCOCC2)c2ccccc2)cc1 (stereo not given)	nt	-17.5%	44.7µM*	11.7%	nt	-22.7%
COc1ccc(-c2csc(NC(=O)C3CC(=O)N(Cc4ccccc4)C3)n2)cc1OC (stereo not given)	?	1.6%	50.1µM*	-23.6%	nt	?
COc1cccc(C2c3[nH]c4ccccc4c3CCN2CCCn2cccn2)c1 (stereo not given)	?	12.0%	?	10.3%	-24.9%	-23.7%
Cn1c(N2CCN(c3ccccn3)CC2)nc2c1c(=O)n(Cc1ccc(Cl)cc1)c(=O)n2C	?	-6.4%	39.8µM*	-10.8%	2.2%	?
COc1cc(C(=O)OCC(=O)c2cc(C)n(CC3CCCO3)c2C)cc(OC)c1C (stereo not given)	50.1µM*	nt	?	-13.4%	-23.3%	44.7µM*
CCOC(=O)c1[nH]c2c(c1Cc1ccccc1)C(=O)CC(c1ccc(C(C)(C)C)cc1)C2 (stereo not given)	-26.8%	nt	-2.7%[59 µM]	9.6%	nt	-26.7%
CCOc1ccc(-c2nnc(SCc3nc4ccccc4[nH]3)n2N)cc1	?	1.2%	?	42.5%	nt	89.1µM*
Cc1ccc(C(=O)c2cn(Cc3cccc(Cl)c3)c3nc(C)ccc3c2=O)cc1	-4.1%	nt	-8.5%[59 µM]	1.0%	nt	-29.4%
SMILES	BAZ2B inh	Sfp inh	G9a inh	HP1b binding inh	L3MBTL1 inh	JMJD2A Tudor inh
O=C(COC(=O)c1ccccc1NC(=O)c1ccco1)Nc1ncc(Cl)cc1Cl	-1.8%	?	?	25.3%	nt	-15.2%
CCOc1cc(C(=O)NCC(c2ccc(N(C)C)cc2)N2CCOCC2)cc(OCC)c1OCC (stereo not given)	-36.2%	nt	-16.3%[12.7 µM]	8.3%	nt	-24.8%
O=C(O[C@H]1CN2CCC1CC2)N1CCc2ccccc2[C@@H]1c1ccccc1	nt	3.2%	-43.8%[12.7 µM]	nt	nt	nt
CC(=O)Nc1cccc(C(=O)O)n1	22.4µM*	?	8.91µM*	13.7%	11.3%	?
Cc1ccccc1Nc1nc(N)nc(COC(=O)/C=C/c2ccco2)n1	?	-29.0%	50.1µM*	9.6%	-17.0%	-26.1%
COc1cccc2sc(N(CCCN(C)C)C(=O)c3ccc(S(=O)(=O)N4CCc5ccccc5C4)cc3)nc12	?	-19.0%	?	-9.1%	nt	?
Cc1ccccc1-n1cc[nH]c1=S	4.9%	-11.7%	12.6µM*	15.7%	nt	10µM*
CNC(=O)c1ccc(Nc2nnc(-c3ccc(C)c(S(=O)(=O)NC(C)(C)C)c3)c3ccccc23)cc1	2.6%	nt	-6.3%[59 µM]	31.3%	nt	-15.0%
CC(O)c1n(C)c(Cl)c[n+]1C (stereo not given)	1.1%	10.4%	11.2µM*	9.0%	nt	?
Cc1ccc(NC(=O)Nc2cn(CC(C)C)c(=O)c3ccccc23)cc1N(C)C	?	nt	?	-16.3%	nt	?
CCCNC(=O)C1CCC(Cn2c(=O)c3sccc3n(CC(=O)N(CC)CC)c2=O)CC1 (stereo not given)	20.6%	nt	16.1%[59 µM]	100.0%	nt	-2.7%
CSc1ccccc1-c1n[nH]c(=S)o1	-10.1%	-21.2%	6.31µM*	-3.0%	-8.6%	?
OC(CN1c2ccccc2Sc2ccccc21)Cn1nnc2ccccc21 (stereo not given)	-2.7%	-8.9%	20µM*	?	-12.8%	?
O=C1[C@@H]2C(Cc3ccc(O)cc3)NC3(C(=O)Nc4ccc(F)cc43)[C@@H]2C(=O)N1c1ccccc1 (stereo not given in full)	-37.2%	-1.5%	79.4µM*	-17.4%	-8.0%	79.4µM*
CNCCOc1ccc(Cl)c(Cl)c1	-33.4%	-19.0%	39.8µM*	?	4.5%	3.16µM*
Cc1ccc(NC(=O)CSc2nnc(-c3cc4occc4n3C)n2-c2ccccc2C)c(C)c1	?	nt	?	5.0%	nt	?
